These results are taken from PubChem BioAssay (EPA / NIEHS).

“And” between values parts separate entries of the source, which are not always exact repeats. Equal entries are not always repeated. Records with an inconclusive call do not appear. Where a structure was tested more than once in an assay, its records may differ in their call. The source made the active and inactive calls. The calls were made as follows, unless noted: active = hit-call score of the fitted dose curve at least 0.9, where 1 is the maximum; inactive = score below 0.9.

Experiment [1] deals with Hepatocyte nuclear factor 4-alpha (Homo sapiens) (UniProt P41235). Description: ATG_HNF4a_TRANS: Attagene TRANS-FACTORIAL HepG2 Assay for human Hepatocyte Nuclear Factor 4 alpha (HNF4a) (AID 2282982; active = hit-call score of the fitted dose curve at least 0.9, where 1 is the maximum). The note with it: HepG2 HNF4a transactivation reporter, mRNA readout. An outline of the steps: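 Multiplexed reporter assay: transfected HepG2, 24 h exposure, total RNA → oligo(dT) RT → PCR → 6-FAM extension → HpaI digest → CE fluorescence. DMSO = negative control.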

Experiment [2] can be described thus: ATG_M_06_TRANS: Attagene TRANS-FACTORIAL HepG2 Assay for M06 Transcription Factor (Internal Marker) (AID 2282983; active = hit-call score of the fitted dose curve at least 0.9, where 1 is the maximum). The note with it: HepG2 Attagene TRANS M06 internal marker reporter. In short, it runs like this: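 Multi-reporter-transfected HepG2, 24 h treatment; reporter transcripts quantified via RT-PCR, primer-extension labelling and CE. DMSO-normalized gain-of-signal fit.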

In experiment [3] the target is Nuclear receptor subfamily 4 group A member 2 (Homo sapiens) (UniProt P43354). Description: ATG_NURR1_TRANS: Attagene TRANS-FACTORIAL HepG2 Assay for human Nuclear Receptor Related Protein 1 (NURR1) (AID 2282985; active = hit-call score of the fitted dose curve at least 0.9, where 1 is the maximum). The note with it: HepG2 Attagene TRANS reporter, mRNA readout. In short, it runs like this: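 Measures transcriptional activation by an exogenous NR-Gal4 chimera in transfected HepG2 liver cells. After 24 h, reporter RNA is reverse-transcribed, amplified and resolved by capillary electrophoresis; DMSO defines baseline.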

The target in experiment [4] is Transcriptional activator Myb (Homo sapiens) (UniProt P10242). Description: ATG_Myb_CIS: Attagene CIS-FACTORIAL HepG2 Assay for human Myeloblastosis (Myb) Proto-Oncogene Transcription Factor (AID 2282986). The conditions noted are these: HepG2 Attagene CIS-FACTORIAL Myb reporter transcription; actives raise or lower the signal. In short, it runs like this: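 After 24 h of compound dosing, total RNA from transfected HepG2 cells is reverse-transcribed and the reporter sequences amplified, labeled and separated by capillary electrophoresis. Values come from bidirectional fitting against DMSO.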

The target of experiment [5] is Nuclear respiratory factor 1 (Homo sapiens) (UniProt Q16656). Description: ATG_NRF1_CIS: Attagene CIS-FACTORIAL HepG2 Assay for human Nuclear Respiratory Factor 1 (NRF1) Orphan Gene (AID 2282987). The conditions noted are these: HepG2 NRF1 cis-element reporter, Attagene multiplex; actives raise or lower the signal. An outline of the steps:
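Measured: fluorescent reporter-specific RT-PCR products from transfected HepG2 cells, separated by capillary electrophoresis. Exposure lasted 24 h. Analysis used bidirectional curve fitting with DMSO as negative control.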

A short description of experiment [6]: ATG_NFI_CIS: Attagene CIS-FACTORIAL HepG2 Assay for human Nuclear Factor I (NFI) (AID 2282989). The conditions noted are these: HepG2 cis-regulatory reporter, NFI response element transcription; actives raise or lower the signal. In short, it runs like this:
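Reporter transcripts were measured by RT-PCR with fluorescent primer extension and capillary electrophoresis 24 h post-treatment. HepG2 cells carried transiently transfected cis-regulated reporter constructs reporting endogenous factor activity; gain or loss fitted against DMSO baseline.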

The target of experiment [7] is Myc proto-oncogene protein (Homo sapiens) (UniProt P01106). Description: ATG_Myc_CIS: Attagene CIS-FACTORIAL HepG2 Assay for human Myelocytomatosis (Myc) Proto-Oncogene Transcription Factor (AID 2282990). The conditions noted are these: HepG2, Attagene cis-reporter transcription factor activity; actives raise or lower the signal. In short, it runs like this: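 Cells of the HepG2 human liver line bear multiple cis-driven reporter transcription units. Reporter mRNA after 24 h exposure is reverse-transcribed, amplified, labelled and resolved by capillary electrophoresis, with gain- or loss-of-signal fitting relative to DMSO.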

Experiment [8] is described as follows: ATG_NF_kB_CIS: Attagene CIS-FACTORIAL HepG2 Assay for human Nuclear Factor Kappa B (NF-kB) (AID 2282991). The note with it: HepG2 Attagene cis-factorial NF-kB reporter mRNA; actives raise or lower the signal. In short, it runs like this: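 Fluorescence of labelled RT-PCR products separated by capillary electrophoresis gives reporter mRNA levels from transfected HepG2 cells exposed 24 h; values are fitted in both directions relative to DMSO.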

Experiment [9] in a line: ATG_NRF2_ARE_CIS: Attagene CIS-FACTORIAL HepG2 Assay for human Nuclear Factor Erythroid 2 Related Factor 2 (NFR2) response to Antioxidant Response Elements (ARE) (AID 2282992). The conditions noted are these: HepG2 Attagene ARE/NRF2 reporter, transcription factor activity; actives raise or lower the signal. An outline of the steps:
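Using transiently transfected HepG2 cells exposed for 24 h, reporter mRNA levels were determined by RT-PCR with fluorescent primer extension and capillary electrophoresis, analysed for gain or loss of signal against DMSO.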

Experiment [10] in a line: ATG_Oct_MLP_CIS: Attagene CIS-FACTORIAL HepG2 Assay for human Octamer-Binding Transcription Factor (Oct) (AID 2282993). The note with it: HepG2 Attagene cis-factorial Oct reporter, mRNA; actives raise or lower the signal. An outline of the steps: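 Readout is reporter transcript level from RT-PCR with fluorescent primer extension and capillary electrophoresis, fitted in both directions against DMSO. Transfected HepG2 reporter units report endogenous factor activity after 24 h dosing.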

Experiment [11] has as its target Cellular tumor antigen p53 (Homo sapiens) (UniProt P04637). Description: ATG_p53_CIS: Attagene CIS-FACTORIAL HepG2 Assay for human p53 Transcription Factor (AID 2282994). The conditions noted are these: HepG2 p53 cis-element reporter, Attagene mRNA; actives raise or lower the signal. In short, it runs like this:
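In HepG2 cells, reporter transcription units under cis-regulatory promoters were transiently introduced. Following 24 h treatment, RNA was processed to labelled, digested cDNA fragments read by capillary electrophoresis; fitting was bidirectional versus DMSO.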

Experiment [12] deals with human Peroxisome Proliferator-activated Receptor alpha (PPARa), PPARA (gene 5465) (UniProt Q07869). Briefly: ATG_PPARa_TRANS: Attagene TRANS-FACTORIAL HepG2 Assay for human Peroxisome Proliferator-activated Receptor alpha (PPARa) (AID 2283001; active = hit-call score of the fitted dose curve at least 0.9, where 1 is the maximum;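 as to AC50: potency for gain of reporter signal over DMSO so agonist or activator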). In short, it runs like this:
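Transfected HepG2 cells treated with test chemical for 24 h. RNA isolated, reverse-transcribed with oligo(dT), PCR-amplified, FAM-labelled and HpaI-digested. Fragments sized by capillary electrophoresis; gain-of-signal fit relative to DMSO.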

Experiment [13] addresses human Peroxisome Proliferator-activated Receptor delta (PPARd), PPARD (gene 5467) (UniProt Q03181). Description: ATG_PPARd_TRANS: Attagene TRANS-FACTORIAL HepG2 Assay for human Peroxisome Proliferator-activated Receptor delta (PPARd) (AID 2283002; active = hit-call score of the fitted dose curve at least 0.9, where 1 is the maximum). An outline of the steps: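 Cell-based TRANS reporter: HepG2, transient MRTU transfection, 24 h exposure. Readout = reporter mRNA (RT-PCR/CE, 6-FAM). Gain-of-signal fit vs DMSO control.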

Experiment [14] can be described thus: ATG_M_32_TRANS: Attagene TRANS-FACTORIAL HepG2 Assay for M32 Transcription Factor (Internal Marker) (AID 2282984; active = hit-call score of the fitted dose curve at least 0.9, where 1 is the maximum;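 also: transcript level of a background control reporter unit measured by RT-PCR and capillary electrophoresis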). The note with it: HepG2 Attagene TRANS M32 internal marker reporter. In short, it runs like this:
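Cell-based TRANS-format assay in HepG2: exogenous chimeric GAL4 reporter units transiently expressed, compounds applied 24 h. Reporter mRNA detected by RT-PCR plus capillary electrophoresis; this readout is an internal background marker.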

Experiment [15] is described as follows: BSK_3C_TissueFactor: BioMAP Diversity Plus: 3C Assay for Tissue Factor Biomarker Activity (AID 2282997). The conditions noted are these: BioMAP 3C HUVEC, tissue factor biomarker readout; actives raise or lower the signal. In short, it runs like this:
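In this endothelial system, HUVEC are treated for 24 h and Tissue Factor is assessed by ELISA, normalised to DMSO.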

Experiment [16] is described as follows: BSK_3C_uPAR: BioMAP Diversity Plus: 3C Assay for Urokinase-type plasminogen activator receptor (uPAR) Biomarker Activity (AID 2282998). The note with it: BioMAP 3C HUVEC, uPAR biomarker ELISA; actives raise or lower the signal. An outline of the steps: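 Cell-surface uPAR on HUVEC (3C system) read by ELISA at 24 h post-treatment, with DMSO as baseline and fitting in both directions. Parallel cultures stained with SRB to flag overt cytotoxicity.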
Background: An ELISA detects its analyte on a solid surface through an enzyme-linked reagent.

A short description of experiment [17]: BSK_3C_VCAM1: BioMAP Diversity Plus: 3C Assay for Vascular cell adhesion molecule 1 (VCAM1) Biomarker Activity (AID 2282999). The conditions noted are these: BioMAP 3C HUVEC, VCAM1 ELISA, cytokine-stimulated; actives raise or lower the signal. An outline of the steps: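 Activity fitted in both directions relative to DMSO, with ELISA measurement of the surface marker on primary HUVEC (3C) at 24 h post-treatment; parallel SRB staining (0.1% SRB, TCA-fixed, 560 nm) flagged overt cytotoxicity.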

The nature of experiment [18]: BSK_4H_Eotaxin3: BioMAP Diversity Plus: 4H Assay for Eotaxin 3 Biomarker Activity (AID 2283000).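 Also: CCL26 protein level quantified by ELISA in parallel with SRB cytotoxicity check.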 The conditions noted are these: primary human endothelial cells (HUVEC); actives raise or lower the signal. An outline of the steps:
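ELISA quantitation of CCL26 (Eotaxin-3) protein from chemically dosed human vascular endothelial cells at 24 h; increases and decreases both scored relative to DMSO-treated baseline.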

human Peroxisome Proliferator-activated Receptor delta (PPARd), PPARD (gene 5467), sequence (Q03181 whole entry, looked up): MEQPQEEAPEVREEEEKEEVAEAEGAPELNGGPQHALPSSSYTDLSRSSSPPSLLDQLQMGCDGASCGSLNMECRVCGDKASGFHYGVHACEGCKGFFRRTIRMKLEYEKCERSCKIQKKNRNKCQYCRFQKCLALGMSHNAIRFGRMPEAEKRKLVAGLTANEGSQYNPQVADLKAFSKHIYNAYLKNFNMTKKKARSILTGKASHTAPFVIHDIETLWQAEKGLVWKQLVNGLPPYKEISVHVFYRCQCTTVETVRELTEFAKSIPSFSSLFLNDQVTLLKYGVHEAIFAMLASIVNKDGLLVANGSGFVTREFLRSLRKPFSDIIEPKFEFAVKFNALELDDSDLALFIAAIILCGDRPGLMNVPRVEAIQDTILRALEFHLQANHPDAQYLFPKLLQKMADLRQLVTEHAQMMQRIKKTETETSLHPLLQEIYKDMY
Transcriptional activator Myb (Homo sapiens), sequence (P10242 whole entry, looked up): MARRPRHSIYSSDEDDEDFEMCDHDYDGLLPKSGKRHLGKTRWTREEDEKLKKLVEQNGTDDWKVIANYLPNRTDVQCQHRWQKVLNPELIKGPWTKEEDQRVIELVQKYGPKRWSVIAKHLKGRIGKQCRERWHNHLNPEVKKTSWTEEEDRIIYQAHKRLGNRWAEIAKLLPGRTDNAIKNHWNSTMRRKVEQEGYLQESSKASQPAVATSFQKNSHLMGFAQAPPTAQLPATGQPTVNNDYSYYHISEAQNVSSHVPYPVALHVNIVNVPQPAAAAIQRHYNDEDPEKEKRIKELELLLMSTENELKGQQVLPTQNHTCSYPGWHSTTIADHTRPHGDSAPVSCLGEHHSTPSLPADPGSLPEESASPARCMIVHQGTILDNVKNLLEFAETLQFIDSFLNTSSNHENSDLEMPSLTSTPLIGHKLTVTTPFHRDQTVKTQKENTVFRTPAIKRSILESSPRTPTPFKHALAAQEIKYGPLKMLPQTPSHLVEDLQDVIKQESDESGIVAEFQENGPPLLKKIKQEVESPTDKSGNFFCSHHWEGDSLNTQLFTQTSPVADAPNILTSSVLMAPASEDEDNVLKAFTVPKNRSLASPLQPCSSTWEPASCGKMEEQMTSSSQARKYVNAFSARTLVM
Cellular tumor antigen p53 (Homo sapiens), sequence (P04637 whole entry, looked up, the tested form may be a part): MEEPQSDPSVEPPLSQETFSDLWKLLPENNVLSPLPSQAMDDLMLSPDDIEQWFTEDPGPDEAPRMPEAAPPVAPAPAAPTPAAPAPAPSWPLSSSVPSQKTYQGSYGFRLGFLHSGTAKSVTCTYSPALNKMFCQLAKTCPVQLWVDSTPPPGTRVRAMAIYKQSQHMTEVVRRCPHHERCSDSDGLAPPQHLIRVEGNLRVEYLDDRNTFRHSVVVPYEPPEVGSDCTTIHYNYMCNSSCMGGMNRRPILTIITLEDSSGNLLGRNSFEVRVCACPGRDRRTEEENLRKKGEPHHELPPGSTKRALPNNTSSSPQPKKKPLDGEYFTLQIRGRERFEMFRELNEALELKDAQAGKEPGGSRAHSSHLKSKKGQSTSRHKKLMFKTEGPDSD
Myc proto-oncogene protein (Homo sapiens), sequence (P01106 whole entry, looked up): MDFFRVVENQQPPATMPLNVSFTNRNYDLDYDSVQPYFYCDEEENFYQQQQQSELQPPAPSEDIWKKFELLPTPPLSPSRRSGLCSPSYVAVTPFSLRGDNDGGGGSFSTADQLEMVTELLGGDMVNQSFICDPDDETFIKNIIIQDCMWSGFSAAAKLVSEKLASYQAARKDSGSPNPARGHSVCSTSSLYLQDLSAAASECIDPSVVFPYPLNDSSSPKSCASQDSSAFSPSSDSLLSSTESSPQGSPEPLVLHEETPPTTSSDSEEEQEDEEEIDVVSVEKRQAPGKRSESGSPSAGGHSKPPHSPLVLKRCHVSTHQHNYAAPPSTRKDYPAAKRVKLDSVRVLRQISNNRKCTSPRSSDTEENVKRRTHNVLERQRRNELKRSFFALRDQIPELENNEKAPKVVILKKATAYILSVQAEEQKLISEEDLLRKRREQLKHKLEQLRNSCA
Nuclear receptor subfamily 4 group A member 2 (Homo sapiens), sequence (P43354 whole entry, looked up, the tested form may be a part): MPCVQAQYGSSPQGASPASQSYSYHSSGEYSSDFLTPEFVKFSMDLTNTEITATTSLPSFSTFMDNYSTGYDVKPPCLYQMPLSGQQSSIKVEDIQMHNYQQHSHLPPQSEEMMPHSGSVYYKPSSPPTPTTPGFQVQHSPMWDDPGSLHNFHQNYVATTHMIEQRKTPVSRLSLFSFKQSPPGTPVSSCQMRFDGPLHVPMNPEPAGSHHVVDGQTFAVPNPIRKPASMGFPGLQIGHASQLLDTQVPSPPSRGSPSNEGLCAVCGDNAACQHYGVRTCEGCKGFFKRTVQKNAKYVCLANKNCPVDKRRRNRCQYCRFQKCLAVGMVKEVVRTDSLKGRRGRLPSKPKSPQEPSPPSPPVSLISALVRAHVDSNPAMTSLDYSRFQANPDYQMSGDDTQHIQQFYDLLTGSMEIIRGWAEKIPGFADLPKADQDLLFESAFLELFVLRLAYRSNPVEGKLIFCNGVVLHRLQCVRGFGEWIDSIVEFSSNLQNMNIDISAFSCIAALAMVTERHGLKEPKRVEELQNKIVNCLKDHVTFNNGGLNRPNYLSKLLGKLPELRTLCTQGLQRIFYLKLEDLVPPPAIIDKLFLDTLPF
Hepatocyte nuclear factor 4-alpha (Homo sapiens), sequence (P41235 whole entry, looked up): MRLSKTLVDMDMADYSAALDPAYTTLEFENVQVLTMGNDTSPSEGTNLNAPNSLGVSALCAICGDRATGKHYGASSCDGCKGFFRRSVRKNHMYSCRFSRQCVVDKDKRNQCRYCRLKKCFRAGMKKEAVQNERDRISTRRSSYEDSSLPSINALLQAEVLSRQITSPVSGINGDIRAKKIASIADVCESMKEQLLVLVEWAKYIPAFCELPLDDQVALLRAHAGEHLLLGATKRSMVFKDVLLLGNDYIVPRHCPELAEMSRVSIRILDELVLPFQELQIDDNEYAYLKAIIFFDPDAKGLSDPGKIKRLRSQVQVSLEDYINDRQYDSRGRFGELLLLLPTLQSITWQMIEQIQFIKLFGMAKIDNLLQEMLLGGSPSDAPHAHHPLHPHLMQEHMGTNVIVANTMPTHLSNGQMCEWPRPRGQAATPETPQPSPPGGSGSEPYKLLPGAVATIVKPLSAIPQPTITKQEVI
human Peroxisome Proliferator-activated Receptor alpha (PPARa), PPARA (gene 5465), sequence (Q07869 whole entry, looked up, the tested form may be a part): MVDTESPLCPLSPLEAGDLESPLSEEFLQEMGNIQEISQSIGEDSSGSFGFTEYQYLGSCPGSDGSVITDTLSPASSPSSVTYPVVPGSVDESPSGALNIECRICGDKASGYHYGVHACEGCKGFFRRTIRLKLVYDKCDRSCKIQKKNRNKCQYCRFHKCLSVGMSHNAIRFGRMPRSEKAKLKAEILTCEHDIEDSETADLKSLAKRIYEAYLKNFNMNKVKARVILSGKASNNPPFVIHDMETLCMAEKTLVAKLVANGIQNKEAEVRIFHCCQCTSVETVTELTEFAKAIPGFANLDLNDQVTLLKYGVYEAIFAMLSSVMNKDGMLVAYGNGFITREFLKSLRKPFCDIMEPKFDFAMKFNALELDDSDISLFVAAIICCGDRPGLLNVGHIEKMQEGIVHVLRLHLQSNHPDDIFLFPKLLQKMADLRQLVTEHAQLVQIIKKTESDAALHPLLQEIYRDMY
Nuclear respiratory factor 1 (Homo sapiens), sequence (Q16656 whole entry, looked up): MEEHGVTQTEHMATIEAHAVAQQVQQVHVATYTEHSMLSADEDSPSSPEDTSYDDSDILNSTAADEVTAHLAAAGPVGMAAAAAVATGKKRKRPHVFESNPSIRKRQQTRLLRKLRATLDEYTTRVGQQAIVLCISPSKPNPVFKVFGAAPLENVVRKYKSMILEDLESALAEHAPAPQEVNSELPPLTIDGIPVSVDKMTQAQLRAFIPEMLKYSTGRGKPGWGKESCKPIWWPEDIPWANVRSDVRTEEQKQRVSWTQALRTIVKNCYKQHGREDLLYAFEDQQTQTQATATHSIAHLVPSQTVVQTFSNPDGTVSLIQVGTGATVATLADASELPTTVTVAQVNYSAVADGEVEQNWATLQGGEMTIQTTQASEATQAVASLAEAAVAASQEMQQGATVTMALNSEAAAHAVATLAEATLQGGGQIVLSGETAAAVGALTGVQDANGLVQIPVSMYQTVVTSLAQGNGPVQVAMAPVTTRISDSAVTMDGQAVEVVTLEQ

For `c1cnc2c(c1)ccc1cccnc12`, the result in [1], in experiment [2], in experiment [3], in experiment [4], in experiment [6] and in experiment [7] was inactive. In addition, the compound was called inactive in experiment [8], in experiment [9], in experiment [10], in [12] and in [13]. Besides, the AC50 (commonly the concentration at which the activity in the assay is half-maximal) in experiment [5] is 4.62 µM (active) and 6.45 µM (active); in [8] it was 100 µM (active); in experiment [9], 3.04 µM (active); in experiment [10], 155 µM (active); in [11] it was 6.68 µM (active) and 6 µM (active); in experiment [12] it was 28.6 µM (active).
`O=C(F)C(F)(F)C(F)(F)C(F)(F)C(=O)F`: the compound was classed as inactive in experiment [1], in experiment [2], in experiment [14], in experiment [4], in experiment [5] and in [6]. In addition, the result in experiment [7], in [8], in experiment [9], in experiment [10], in experiment [11] and in [12] was inactive.
`Cc1ccc(S(=O)(=O)O)cc1`: the call in experiment [1], in [2], in experiment [14], in experiment [3], in experiment [4] and in experiment [5] was inactive. Further, the result in experiment [6], in experiment [7], in [9], in experiment [11] and in experiment [12] was inactive.
For `c1ccc(CNc2ncnc3c2ncn3C2CCCCO2)cc1` (stereo unspecified), the call in experiment [1], in experiment [2], in experiment [14], in experiment [3], in [4] and in experiment [5] was inactive. Also, the call in experiment [6], in experiment [7], in [8], in experiment [10], in experiment [11] and in [13] was inactive. For the same compound, the AC50 in experiment [9] is 19.8 µM (active).
As for `CCCCCCOC(=O)c1ccc(O)cc1`, the compound was called inactive in [1], in experiment [2], in [14], in experiment [4], in [9] and in [13]. In addition, the AC50 in experiment [5] is 58.5 µM (active); in experiment [6], 55 µM (active); in experiment [7], 60.9 µM (active); in [8], 62.5 µM (active); in experiment [11], 52.2 µM (active); in experiment [12], 63.7 µM (active).
As to `C=CC(=O)OCC(CO)(COCC(COC(=O)C=C)(COC(=O)C=C)COC(=O)C=C)COC(=O)C=C`, the compound was called inactive in experiment [1], in experiment [2], in experiment [14], in experiment [6], in experiment [7] and in experiment [9]. Also, the call in [12] was inactive. Also, the concentration at half-maximal activity (AC50) in experiment [4] was 7.52 µM (active); in [5], 14.9 µM (active); in [8] it was 0.817 µM (active); in [10] it was 2.89 µM (active); in experiment [11] it was 2.86 µM (active).
Regarding `CCCCC(CC)C(=O)O` (stereo unspecified), the result in experiment [1], in experiment [2], in [14], in experiment [4], in [5] and in [7] was inactive. In addition, the compound was classed as inactive in experiment [9], in [10], in experiment [15], in experiment [16], in experiment [17] and in [18]. Moreover, the call in experiment [12] and in [13] was inactive.
For the compound `C=CCOCC(CO)(CO)CO`, the compound was classed as inactive in experiment [1], in experiment [2], in experiment [14], in experiment [4], in experiment [5] and in experiment [6]. Moreover, the call in experiment [7], in [8], in experiment [9], in experiment [10], in [11] and in experiment [13] was inactive.
For the compound `C/C=C/C(=O)C1=C(C)CCCC1(C)C`, the AC50 in experiment [1] was 159 µM (active); in [3], 152 µM (active); in experiment [6], 65.1 µM (active); in experiment [9] it was 3.93 µM (active); in experiment [11] it was 164 µM (active). For the same compound, the outcome in experiment [2], in [14], in experiment [4], in [5], in experiment [7] and in experiment [8] was inactive.
As for `CCCCc1ccc2ccccc2c1S(=O)(=O)O`, the result in experiment [1], in experiment [2], in experiment [14], in experiment [4], in [5] and in [7] was inactive. Besides, the compound was called inactive in experiment [8], in experiment [10], in experiment [11], in experiment [12] and in [13]. For the same compound, the AC50 in [9] was 8.84 µM (active).
